The text below walks through data of the antibiotic and cytotoxicity screens of Wong et al. (2023).

The campaign covered roughly 39,000 compounds. About 3,300 (8.5%) were called active. The sample as a whole holds a higher share of actives than the screen did.

This test has as its system HepG2. The test is described as follows: cytotoxicity call (relative viability < 0.9). Particulars: 10 µM.
As to `CCCCCCCCCc1ccc(O)cc1`, the cytotoxicity call was “active”.

`C[C@H]1CN([C@@H](C)CO)C(=O)CCCn2nncc2CO[C@@H]1CN(C)C(=O)Oc1ccc2ccccc2c1`: the cytotoxicity call is “inactive”.

With `COc1ccc(OC(=O)N(C)C[C@@H]2OCc3ccccc3-c3c(n(C)c4ccccc34)C(=O)N([C@@H](C)CO)C[C@@H]2C)cc1`, the cytotoxicity call is “inactive”.

For `CNC(C)(C)Cc1ccccc1.O=S(=O)(O)O`, the cytotoxicity call was “inactive”.

In the case of `O=C1NCc2cnnn2-c2ccccc21`, the cytotoxicity call is “inactive”.

For the molecule `COc1cc2c(cc1OC)C1C(=O)c3ccc4oc(C(C)C)cc4c3OC1CO2` (configuration not stated), the cytotoxicity call is “active”.

As for `O=[N+]([O-])c1ccc2c3c(cccc13)CC2`, the cytotoxicity call is “inactive”.

As to `C[C@H]1CN([C@@H](C)CO)C(=O)c2c(c3ccccc3n2C)-c2ccccc2CO[C@@H]1CN(C)C(=O)Oc1ccccc1`, the cytotoxicity call is “inactive”.

For `O=S(=O)(O)O.Oc1cccc2cccnc12`, the cytotoxicity call is “active”.

With `Cn1ncnc2c(=O)n(C)c(=O)nc1-2`, the cytotoxicity call was “active”.

Regarding `COc1cc2c(c(OC)c1OC)-c1ccc(O)c(=O)cc1C(NC(C)=O)CC2` (configuration not stated), the cytotoxicity call was “inactive”.

With `C[C@H]1CN([C@@H](C)CO)C(=O)CCCn2nncc2CO[C@H]1CN(C)C(=O)Oc1ccc2ccccc2c1`, the cytotoxicity call is “inactive”.

`c1ccc2cc3c(cc2c1)-c1cccc2cccc-3c12`: the cytotoxicity call is “active”.

Regarding `C=C(C)C1Cc2c(ccc3c(=O)c4c(oc23)COc2cc(OC)c(OC)cc2-4)O1` (configuration not stated), the cytotoxicity call is “inactive”.

Consider `[NH2][Pt]1([NH2])[O]C(=O)C2(CCC2)C(=O)[O]1`, for which the cytotoxicity call was “inactive”.

On to `CC(=O)OC1CC(OC(C)=O)C2(C)C(CC(OC(C)=O)C3(C)C2CCC2(C)C(c4ccoc4)C(=O)C4OC423)C1(C)C` (configuration not stated), for which the cytotoxicity call is “inactive”.

As for `Cc1nccc2c1[nH]c1ccccc12` [listing 2 of 2 here], the cytotoxicity call is “inactive”.

As to `O=C([O-])Cc1ccccc1.[Na+]`, the cytotoxicity call is “inactive”.

Regarding `O=C(O)C[C@@H]1CC[C@H]2NC[C@H](O)COC[C@@H]2O1`, the cytotoxicity call was “inactive”.

Take `NCCc1cccc2ccccc12`: the cytotoxicity call was “inactive”.

On to `Oc1ccc(Cl)cc1Cc1cc(Cl)ccc1O`, for which the cytotoxicity call was “active”.

For the molecule `CNC[C@@H](O)c1ccc(O)c(OC)c1`, the cytotoxicity call was “inactive”.

For the molecule `CCN(CC)CCOC(=O)C(O)(c1ccccc1)c1ccccc1.Cl`, the cytotoxicity call was “inactive”.

As for `C[N+](C)(C)CC(=O)[O-].Cl`, the cytotoxicity call is “inactive”.

With `CCNC(=O)[C@H]1O[C@@H](n2cnc3c(N)ncnc32)[C@H](O)[C@@H]1O`, the cytotoxicity call was “inactive”.

Take `CNC(=O)[C@H]1C[C@H]2CN(CC3CC3)C[C@H]1O2`: the cytotoxicity call is “inactive”.

With `C1CC(NC2CCOCC2)CCO1`, the cytotoxicity call is “inactive”.

For the molecule `O=C(Cc1ccccc1)c1ccccc1`, the cytotoxicity call was “inactive”.

On to `Cc1nccc2c1[nH]c1cc(O)ccc12` [listing 2 of 2 here], for which the cytotoxicity call was “inactive”.

`CN(C)C(=O)[C@]1(Cc2ccccc2CN=[N+]=[N-])N=C(c2ccc(OCCCO)cc2)O[C@@H]1c1ccccc1N=[N+]=[N-]`: the cytotoxicity call was “inactive”.

Regarding `Br.CN1C2CC(OC(=O)C(CO)c3ccccc3)CC1C(O)C2` (racemic), the cytotoxicity call was “inactive”.

In the case of `O=C(NCNC(=O)N[C@H]1C(=O)NC(=O)N1CO)N[C@H]1C(=O)NC(=O)N1CO`, the cytotoxicity call is “inactive”.

Regarding `CC1(C)C(O)CC(O)C2(C)C1CC(=O)C1(C)C2CCC2(C)C(c3ccoc3)OC(=O)C3OC321` (configuration not stated), the cytotoxicity call was “inactive”.

`CCCCCCCCCC(=O)O[C@@H]1[C@@H](C)[C@@]2(O)[C@@H](C=C(CO)C[C@]3(O)C(=O)C(C)=C[C@@H]23)[C@@H]2C(C)(C)[C@]12OC(=O)CCCCCCCCC`: the cytotoxicity call is “inactive”.

As to `Cc1nccc2c1[nH]c1ccccc12` [listing 1 of 2 here], the cytotoxicity call was “active”.

As to `CN1C[C@@H]2C[C@H](C(=O)Nc3cccnc3)[C@@H](C1)O2`, the cytotoxicity call is “inactive”.

Take `CN[C@H]1C[C@@H](N)[C@H](O)[C@@H](O[C@@H]2O[C@H](CO)[C@H](O)[C@@H]3O[C@@]4(O[C@H]23)O[C@H]([C@@H](N)CO)[C@H](O)[C@H](O)[C@H]4O)[C@@H]1O`: the cytotoxicity call is “inactive”.

Regarding `COc1cc2c(cc1OC)C(C)NCC2` (configuration not stated), the cytotoxicity call was “inactive”.

As for `CNC1C(O)C(OC2C(N)CC(N)C(OC3OC(C(C)O)C(O)C(O)C3N)C2O)OCC1(C)O` (configuration not stated), the cytotoxicity call is “inactive”.

With `CS(=O)(=O)c1ccc(C(=O)C2C(=O)CCCC2=O)c([N+](=O)[O-])c1`, the cytotoxicity call is “inactive”.

Turning to `Cn1ccnc1C(=O)N[C@H]1CN[C@@H]2CCCO[C@@H]12`, the cytotoxicity call is “inactive”.

Regarding `CCOC(=O)c1c(CN2CCN(Cc3ccccc3)CC2)n(Cc2ccccc2)c2cc(Br)c(O)cc12`, the cytotoxicity call was “inactive”.

For the molecule `N[C@@H](CO)Cc1ccccc1`, the cytotoxicity call was “inactive”.

As to `N=C(N)N/N=C/c1ccc2c(c1)OCO2`, the cytotoxicity call is “inactive”.

For `OCC[N+]12CN3CN(CN(C3)C1)C2`, the cytotoxicity call is “inactive”.

As for `CC(C)(C)NCC(O)c1cc(Cl)c(N)c(Cl)c1.Cl` (configuration not stated), the cytotoxicity call is “inactive”.

As to `CC(=O)OC1CCC2(C)C(CCC3C2CCC2(C)C(C4=CC(=O)OC4)C(OC(C)=O)CC32O)C1` (configuration not stated), the cytotoxicity call is “active”.

For `NC1(Cc2ccc(Cl)cc2)CC1`, the cytotoxicity call is “inactive”.

With `O=C(c1ccno1)N1C[C@@H]2CCN[C@@H]2C1`, the cytotoxicity call is “inactive”.

`COP(=S)(OC)Oc1ccc([N+](=O)[O-])cc1`: the cytotoxicity call was “inactive”.

In the case of `COc1ccc2cc(CCN)c(=O)[nH]c2c1`, the cytotoxicity call was “inactive”.

Turning to `CN1CC(CNC(=O)OCc2ccccc2)CC2c3cccc4c3c(cn4C)CC21` (configuration not stated), the cytotoxicity call was “active”.

Take `COC(C)(C)CCCC(C)CC=CC(C)=CC(=O)OC(C)C` (configuration not stated): the cytotoxicity call is “inactive”.

As for `N=C(N)/N=C(\N)Nc1ccc(Cl)cc1`, the cytotoxicity call is “inactive”.

With `CC(=O)OCC1=C2C(=O)[O][Zn][O]C(=O)[C@@H](N)CCCC(=O)N[C@@H]3C(=O)N2[C@@H]3SC1`, the cytotoxicity call was “inactive”.

Turning to `C[C@@H]1CN([C@@H](C)CO)C(=O)c2c(c3ccccc3n2C)-c2ccccc2CO[C@H]1CN(C)C(=O)Oc1ccccc1`, the cytotoxicity call was “inactive”.

In the case of `NCCc1ccc([N+](=O)[O-])cc1`, the cytotoxicity call was “inactive”.

Consider `COCCCNC(=O)[C@@]1(Cc2ccccc2CN=[N+]=[N-])N=C(c2ccc(OCCCO)cc2)O[C@H]1c1ccccc1CN=[N+]=[N-]`, for which the cytotoxicity call is “active”.

For the molecule `Cl.NCC(=O)c1ccccc1`, the cytotoxicity call is “inactive”.

Regarding `CCCCC1C(=O)NC(=S)NC1=O`, the cytotoxicity call was “inactive”.

As for `C[N+](C)(C)C[C@H]1CCC[C@@H]1O`, the cytotoxicity call is “inactive”.

Regarding `O[C@H]1CNC[C@@H]1N1CCCC1`, the cytotoxicity call was “inactive”.

Turning to `COc1ccc(C=O)cc1`, the cytotoxicity call is “inactive”.

`CCC1(C2OC(C3OC(O)(CO)C(C)CC3C)CC2C)CCC(C2(C)CCC3(CC(O)C(C)C(C(C)C(OC)C(C)C(=O)[O-])O3)O2)O1.[Na+]` (configuration not stated): the cytotoxicity call was “active”.

Take `Cc1nc2c(=O)n(C)c(=O)nc-2n(C)n1`: the cytotoxicity call is “active”.

In the case of `COc1cc2c(c(OC)c1OC)-c1ccc(O)c(=O)cc1[C@H](N)CC2`, the cytotoxicity call was “inactive”.

On to `CC(CCc1ccccc1)NC(C)C(O)c1ccc(O)cc1.Cl` (configuration not stated), for which the cytotoxicity call is “inactive”.

As to `Cc1nccc2c1[nH]c1cc(O)ccc12` [listing 1 of 2 here], the cytotoxicity call is “active”.

As for `CCC1(C2=NCCN2)Cc2ccccc2O1.Cl` (configuration not stated), the cytotoxicity call was “inactive”.

Consider `[N-]=[N+]=Nc1ccccc1C[C@]1(C(N)=O)N=C(c2ccc(OCCCO)cc2)O[C@H]1c1ccccc1N=[N+]=[N-]`, for which the cytotoxicity call was “inactive”.

As to `Cc1[nH]c2ccccc2c1CN(C)C`, the cytotoxicity call is “inactive”.

Regarding `C#CC(C)(O)CC` (configuration not stated), the cytotoxicity call is “inactive”.

Take `CC(=O)c1c(O)cc(C)oc1=O`: the cytotoxicity call is “inactive”.

On to `CC1=C(O)C(=O)C=C2C1=CC=C1C2(C)CCC2(C)C3CC(C)(C(=O)O)CCC3(C)CCC12C` (configuration not stated), for which the cytotoxicity call was “active”.

Take `O=C(O)[C@H]1C[C@H]2CCCCN2C1`: the cytotoxicity call is “inactive”.

As for `[N-]=[N+]=NCc1ccccc1C[C@@]1(C(=O)N2CCCCC2)N=C(c2ccc(OCCCO)cc2)O[C@@H]1c1ccccc1N=[N+]=[N-]`, the cytotoxicity call was “inactive”.

As to `Cc1cc(C2=NO[C@](c3cc(Cl)cc(Cl)c3)(C(F)(F)F)C2)ccc1C(=O)NCC(=O)NCC(F)(F)F`, the cytotoxicity call is “inactive”.
